Measurements as given in PubChem BioAssay (Tox21).
Records with an inconclusive call do not appear. Values without a mark were called inactive. The source made the active and inactive calls. The call rests on the fitted dose curve.

Assay: qHTS assay for small molecules that induce genotoxicity in human embryonic kidney cells expressing luciferase-tagged ATAD5 - cell viability (AID 651634); further: nearly all actives have a fitted effect of over 25% in size
Details: HEK293T ATAD5-luc cells viability, CellTiter-Fluor, 15.5 h; series mostly up to 83.3 µM; activity, negative = cytotoxicity: at the top concentration
Excerpt: National Center for Advancing Translational Sciences [NCATS]
NIH Chemical Genomics Center [NCGC]
U.S. Environmental Protection Agency [EPA]
National Institutes of Environmental Health Sciences [NIEHS]
National Toxicology Program [NTP]
U.S. Food and Drug Administration [FDA]
Enhanced Level of Genome Instability Gene 1 (ELG1; human ATAD5) protein levels increase in response to various types of DNA damage. Using a luciferase reporter-gene tagged with ElG1, a cell-based assay [developed by Kyungjae Myung, NHGRI, NIH] was used to measure the induction of ATAD5 in human embryonic kidney cells (HEK293T). So, increase in luciferase activity can be used to identify the compounds that cause genetic stress. In addition to genotoxicity, these cells were also used to test for cytotoxicity by measuring the protease activity within live cells.
Tox21 Assay Protocol Summary:
For cytotoxicity screening, 2,000 cells in 5 uL/well were dispensed into white, solid-bottom 1536-well plates using a Multidrop Combi (Thermo Scientific) dispenser. Following transfer of 23 nL compound or DMSO vehicle by a pin tool, the plates were incubated 15.5 hr at 37C and 5% CO2. 1 ul CellTiter-Fluor reagent (Promega, Madison, WI) was then added to each plate and following 30 min incubation at 37C, fluorescence intensity was quantified on a ViewLux CCD-based plate reader.
On the % scale 0 is the no-effect control and ±100 the full control effect.

| SMILES | activity, negative = cytotoxicity | Potency |
| --- | --- | --- |
| CC(C)OC(=O)c1ccccc1 | 13.8% [at 95.3 µM] |  |
| Cc1[nH]c(=O)c(C#N)cc1-c1ccc2nccn2c1 | 13.9% |  |
| CCOC(C)(C)C | 16.8% [at 95.3 µM] |  |
| NC(CSCC(=O)O)C(=O)O (stereo not given) | 29.1% |  |
| CC(C)(C)c1ccc(O)c(O)c1 |  | inactive |
| Cn1c(N)c(N=O)c(=O)n(C)c1=O | 4.86% [at 95.3 µM] |  |
| Cc1ccc(Cl)cc1Cl | -7.31% |  |
| CC(C)c1cc2c(cc1S(=O)(=O)O)[C@@]1(C)CCC[C@@](C)(C(=O)O)[C@@H]1CC2 | 4.32% |  |
| CC/C=C\CC/C=C/CO | 11.9% |  |
| NC(=O)Nc1ccccc1 | 15% |  |
| Cn1cc(S(C)=O)c(=O)c2ccc(F)cc21 (stereo not given) | 4.94% |  |
| CS(=O)(=O)O | 15.7% [at 95.3 µM] |  |
| N[C@H](C(=O)O)c1ccc(O)cc1 | 10% |  |
| CCCCCOC(=O)CCCCC | 9.14% |  |
| COC(=O)c1c(Cl)c(Cl)c(C(=O)OC)c(Cl)c1Cl |  | inactive |
| OCCCC1CCCCC1 | -7.86% |  |
| Nc1c2c(nc3ccccc13)CCCC2O (stereo not given) | 10.9% |  |
| CCn1ccnc1CC1COc2ccccc2O1 (stereo not given) | 42.2% |  |
| C[N+](C)(C)CC(O)CC(=O)[O-] (stereo not given) | 9.24% |  |
| COc1ccc(CCN(C)CCCC(C#N)(c2cc(OC)c(OC)c(OC)c2)C(C)C)cc1OC (stereo not given) | -6.94% |  |

| SMILES | activity, negative = cytotoxicity | Potency |
| --- | --- | --- |
| CCCCCCCCCCCCCCCCC | 21% |  |
| CN1C(=O)N(C)C(O)C1O (stereo not given) | 10.8% |  |
| C1CN(CCOCCN2CCOCC2)CCO1 | 11% |  |
| CN1CCC(=C2c3ccccc3CC(=O)c3sccc32)CC1 | 6.85% |  |
| C[C@H]1C[C@@H](O)CC(C)(C)C1 | 22.1% |  |
| CC(=O)OCC(CCn1cnc2cnc(N)nc21)COC(C)=O | 16.6% |  |
| O=C(CCCN1CCN(c2ccccn2)CC1)c1ccc(F)cc1 | 14.8% |  |
| NC(=O)c1ccc(N)cc1 | 3.26% |  |
| C1OCOCO1 | 14.5% [at 95.3 µM] |  |
| O=Cc1cccc([N+](=O)[O-])c1 | 12.8% |  |
| NS(=O)(=O)c1cc(C(=O)O)cc(N2CCCC2)c1Oc1ccccc1 | 23.2% [at 39.1 µM] |  |
| N#Cc1ccc(C2CCCc3cncn32)cc1 (stereo not given) | 5% [at 39.1 µM] |  |
| CCO[Si](CCC1CCC2OC2C1)(OCC)OCC (stereo not given) | 22.2% |  |
| Nc1c[n+](N2CCOCC2)no1 | -1.69% |  |
| NCCc1cnc[nH]1 | -18.9% |  |
| O=C(CCCN1CCC(O)(c2cccc(C(F)(F)F)c2)CC1)c1ccc(F)cc1 | -3.25% |  |
| CCCCOCCOCCOCc1cc2c(cc1CCC)OCO2 |  | inactive |
| Cc1c(O)cccc1O | 8.77% [at 95.3 µM] |  |
| CO[Si](CCCOCC1CO1)(OC)OC (stereo not given) |  | inactive |
| CCOC(=O)[C@H](CCc1ccccc1)N[C@@H](C)C(=O)N1[C@H](C(=O)O)C[C@@H]2CCC[C@@H]21 | 6.38% |  |
